From PubChem BioAssay (NCI) come the findings set out here.

The structures appear in SMILES notation. About 83,000 compounds went through this panel and 20% of them were active in at least one assay; those are over-represented in the sample as a whole.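 How to read the values: 0–100, growth inhibition (40 = 60% inhibited); 0, no net growth; -100 to 0, cell death (-40 = 40% of starting cells died; -100 = all dead).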 Values without a mark were called inactive. The source made the active and inactive calls. Rule for the calls: active = growth percent below 10; inactive = the rest.

The subject of the assay is HL-60(TB) leukemia. The experiment in a line: NCI-60 one-dose screen, 48 h (100 = growth as untreated, 0 = no growth, -100 = all killed). The following applies: 10 µM unless noted.
Consider `O=S(=O)(NCCNc1nccc(-c2c(-c3ccc(F)c(O)c3)nc3sccn23)n1)c1ccc(F)cc1`, for which the growth was 12.7%.
The figure for `N=c1c2c(=N)n3c(nc2nc2n1-c1ccccc1Sc1ccccc1-2)sc1cc(Cl)ccc13` is 50.3%; for `N#Cc1cccc(C2C3=C(COC3=O)N(CCO)c3cc4c(cc32)CCC4)c1` (stereo not given) it is -27.2% (active).
The figure for `CCOC(=O)c1c(C)n2c(=O)cc(C)c3c(OC(C)=O)c(OC(C)=O)cc1c32` is 0.923% (active).
For `CN(C)CCC(=O)c1c[nH]c2ccccc12`, the growth was 96.5%.
In the case of `CC1=CNNc2c3ncnc-3ncn21` it was 99.8%; in that of `COC(=O)CCc1n(Cc2ccc3ccccc3c2)c2ccccc2[n+]1Cc1ccc2ccccc2c1`, -49.1% (active); in that of `C=C(CNCCO)[C@@H]1CC[C@]2(CO)CC[C@]3(C)[C@H](CC[C@@H]4[C@@]5(C)CCC(NCCc6ccc(O)cc6)C(C)(C)[C@@H]5CC[C@]43C)[C@@H]12` (stereo not given in full), -52.2% (active).
The figure for `O=C(O)CCCl` is 107%.
The figure for `COc1ccc(C(=O)N2c3ccccc3Sc3ccccc32)c(F)c1` is 15.4%; for `CCOC(=O)c1c(C)oc2ncnc(N3CCN(C(=O)COc4ccc(C(C)(C)C)cc4)CC3)c12` it is 73.9%.
For the molecule `S=C=Nc1ccc2ccccc2c1`, the growth was 91.7%.
In the case of `O=C(O)COc1ccc(Cl)c(Cl)c1` it was 111%.
As for `O=C(N/N=C/c1c(Cl)cccc1Cl)c1ccc(C(F)(F)F)nc1Nc1cccc(C(F)(F)F)c1`, the growth was -44.5% (active).
Consider `CCCCOC(=O)c1cc(O)c(O)c(O)c1`, for which the growth was 24.7%.
In the case of `CC(O)(CO)c1ccccc1` (stereo not given) it was 116%; in that of `COc1cc(OC)c2cc(C(=O)O)c(=O)oc2c1`, 66%.
In the case of `COc1ccc(-c2nc(-c3nc4ccc(Cl)cc4[nH]3)c3ccccn23)cc1` it was 82.8%; in that of `CCOC(=O)CC1CSC(N/N=C/c2ccc(-n3cccn3)cc2)=N1` (stereo not given), 94%.
In the case of `C[C@@H]1CC2C3C[C@H](F)C4=CC(=O)C=C[C@]4(C)[C@@]3(F)[C@@H](O)C[C@]2(C)[C@@]1(O)C(=O)CO` (stereo not given in full) it was 99.1%; in that of `CCC(=O)Oc1cc(/C=C/C(=O)O[C@H]2C[C@H]3CN4CCc5c([nH]c6cc(OC)ccc56)[C@@H]4C[C@@H]3[C@@H](C(=O)OC)[C@@H]2OC)ccc1OC`, 16.3%; in that of `CCOC(=O)c1c2c(n3ccc(NC(=O)CCN4CCCC4)cc13)C(=O)c1ncccc1C2=O`, -34.2% (active).
As to `CC1=NN2C(=NC3=C(CCC/C3=C\c3ccc(Cl)cc3)C2c2ccc(Cl)cc2)S1` (stereo not given), the growth was 63.2%.
Take `CN1CCC(COc2cnc(-c3cccc(Cn4nc(-c5cccc(C#N)c5)ccc4=O)c3)nc2)CC1`: the growth was 95.3%.
The figure for `C[C@]12CC[C@@H]3c4ccc(OCC(=O)O)cc4CC[C@H]3[C@@H]1CCC2=O` is 84.7%; for `COc1ccc(C2CC(=O)Nc3c2c(C)nn3-c2nc3ccccc3[nH]2)cc1` (stereo not given) it is -17% (active); for `C/C(=C(/c1ccc(Cl)cc1)c1ccc(OCCN2CCCC2)cc1)c1ccccc1` it is 70.4%.
As for `COc1ccc(Cl)cc1Nc1nc(C(F)(F)F)ccc1C(=O)N/N=C/c1ccccc1Cl`, the growth is -11.3% (active).
In the case of `CCSc1ncc(Br)c(Sc2nc(N)nc3nc[nH]c23)n1` it was 87.8%; in that of `C(=N\Nc1nnn(Cc2ccccc2)n1)/c1ccccc1`, 5.57% (active); in that of `CCOc1cc(\C=N/N=C(N)/C(N)=N\N=C/c2ccc(O)c(OCC)c2)ccc1O`, 121%.
In the case of `O=S(=O)(O)CCI` it was 99.5%; in that of `O=C(O)c1cc(N=Nc2ccc(-c3ccc(N=Nc4c(S(=O)(=O)O)cc5ccc(Nc6ccccc6)cc5c4O)cc3)cc2)ccc1O`, 98.9%; in that of `COc1ccc2nc3cc(Cl)ccc3c(NCCCNCCC(C)O)c2c1` (stereo not given), -38.1% (active).
In the case of `O=C(O)c1ccccc1Oc1cc(-c2ccco2)nc(OCCN2CCOCC2)n1` it was 105%; in that of `Nc1ncnc2c1N=C(c1ccc([N+](=O)[O-])cc1)CC(c1ccc3c(c1)OCO3)N2` (stereo not given), 105%; in that of `O=C1/C=C/[C@@H](O)[C@@H]2C[C@@H](O)C[C@H]2/C=C/CCC[C@H](CCc2ccc3ncccc3c2)O1`, -52.3% (active).
As for `COc1cc(/C=C/C(=O)/C=C/c2cc(OC)c3c(c2OC)OCO3)c(OC)c2c1OCO2`, the growth is 27.2%.
The figure for `CC(C)C(=O)Nc1ncc(C(=O)NCCN(Cc2ccccc2)C(=O)c2ccc(S(=O)(=O)Nc3ccccc3)cc2)s1` is 107%.
The figure for `CC(C)(C)c1ccc(O)c(Br)c1` is 156%.
